Experimental data taken from PubChem BioAssay (Tox21).
Inconclusive results are not listed. The source made the active and inactive calls. Unless noted, calls come from the whole dose curve; as a rule, active = well fitted curve in the direction sought with a large enough effect in the repeat runs; inconclusive = weak or mixed curves; inactive = no such curve, though single readings can be large; an effect the other way counts as inactive or inconclusive.

Legend:
[1] = qHTS assay to identify small molecule antagonists of the thyroid receptor (TR) signaling pathway (AID 743065); note: nearly all actives have a fitted effect of over 55% in size; note: potency is the fitted concentration of half-maximal effect; for activity, negative = inhibition: series mostly up to about 70 µM
How it was run: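 GH3.TRE-Luc rat pituitary cells carrying two TR response elements driving luciferase were plated for 4 h, given compound plus 1 nM T3 (final), and incubated 23.5 h at 37 C. ONE-Glo luminescence measured reporter inhibition; CellTiter-Fluor fluorescence tracked cytotoxicity.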

[2] = tested on: thyroid hormone receptor (rat, GH3 cells); experiment: qHTS assay to identify small molecule agonists of the thyroid receptor (TR) signaling pathway (AID 743066; calls by dose curve)
[3] = qHTS assay to identify small molecule antagonists of the estrogen receptor alpha (ER-alpha) signaling pathway - cell viability counter screen (AID 743074; calls by dose curve;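 note: HEK293 cells carrying ER-alpha-UAS-bla reporter stimulated with 17beta-estradiol; nearly all actives have a fitted effect of over 45% in size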)
[4] = qHTS assay to identify small molecule antagonists of the estrogen receptor alpha (ER-alpha) signaling pathway using the BG1 cell line - cell viability counter screen (AID 743081);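 note: compound given together with 17beta-estradiol as the ER stimulus; series mostly up to about 70 µM; nearly all actives have a fitted effect of over 45% in size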
Aromatase (Homo sapiens) = Aromatase (Homo sapiens) (UniProt P11511); experiment: qHTS assay to identify aromatase inhibitors (AID 743083); note: series mostly up to about 70 µM; nearly all actives have a fitted effect of over 55% in size
[5] = molecular target: Estrogen receptor (Homo sapiens) (UniProt P03372); experiment: qHTS assay to identify small molecule antagonists of the estrogen receptor alpha (ER-alpha) signaling pathway (AID 743069; active = well fitted curve in the direction sought with a large enough effect in the signal ratio in the repeat runs, not every such curve was filed as active; the % refers to the signal ratio)
How it was run: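 Estradiol-stimulated ER-alpha-UAS-bla HEK293 cells, 18 hr compound exposure at 37C. LiveBLAzer B/G substrate, 2 hr RT, fluorescence read.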

[6] = molecular target: Estrogen receptor (Homo sapiens) (UniProt P03372); experiment: qHTS assay to identify small molecule agonists of the estrogen receptor alpha (ER-alpha) signaling pathway (AID 743075; calls by dose curve;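 note: HEK293 GripTite cells with ER-alpha and UAS-driven beta-lactamase reporter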)
[7] = molecular target: Estrogen receptor (Homo sapiens) (UniProt P03372); experiment: qHTS assay to identify small molecule agonists of the estrogen receptor alpha (ER-alpha) signaling pathway using the BG1 cell line (AID 743079); note: nearly all actives have a fitted effect of over 20% in size; note: potency is the fitted concentration of half-maximal effect
[8] = qHTS assay to identify small molecule antagonists of the estrogen receptor alpha (ER-alpha) signaling pathway using the BG1 cell line (AID 743080; calls by dose curve;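 note: BG1 cells stimulated with 17beta-estradiol alongside compound; series mostly up to about 70 µM; nearly all actives have a fitted effect of over 25% in size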)
How it was run: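 Readout is ONE-Glo luminescence, taken 30 min at room temperature after reagent addition, preceded by a CellTiter-Fluor viability read; BG1-Luc-4E2 cells had received compound and 17beta-estradiol for 21.5 h at 37 C.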
% is set by controls: 0 for no effect and ±100 for the full control effect.

Chain of Aromatase (Homo sapiens) (P11511 whole entry, looked up): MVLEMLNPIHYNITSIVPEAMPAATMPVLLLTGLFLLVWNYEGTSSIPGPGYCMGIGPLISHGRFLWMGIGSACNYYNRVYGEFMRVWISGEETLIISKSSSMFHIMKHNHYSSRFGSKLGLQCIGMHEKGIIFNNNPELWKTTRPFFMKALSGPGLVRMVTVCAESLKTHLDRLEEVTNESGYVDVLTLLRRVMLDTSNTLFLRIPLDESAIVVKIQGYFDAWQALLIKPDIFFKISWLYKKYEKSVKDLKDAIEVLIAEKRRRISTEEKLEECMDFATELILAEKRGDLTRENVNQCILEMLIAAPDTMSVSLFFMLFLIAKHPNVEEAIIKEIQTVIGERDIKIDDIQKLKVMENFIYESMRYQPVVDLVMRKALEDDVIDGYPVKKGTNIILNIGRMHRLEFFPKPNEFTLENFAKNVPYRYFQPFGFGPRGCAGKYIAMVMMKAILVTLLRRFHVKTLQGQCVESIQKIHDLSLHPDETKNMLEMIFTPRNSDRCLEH
Chain of Estrogen receptor (Homo sapiens) (P03372 whole entry, looked up): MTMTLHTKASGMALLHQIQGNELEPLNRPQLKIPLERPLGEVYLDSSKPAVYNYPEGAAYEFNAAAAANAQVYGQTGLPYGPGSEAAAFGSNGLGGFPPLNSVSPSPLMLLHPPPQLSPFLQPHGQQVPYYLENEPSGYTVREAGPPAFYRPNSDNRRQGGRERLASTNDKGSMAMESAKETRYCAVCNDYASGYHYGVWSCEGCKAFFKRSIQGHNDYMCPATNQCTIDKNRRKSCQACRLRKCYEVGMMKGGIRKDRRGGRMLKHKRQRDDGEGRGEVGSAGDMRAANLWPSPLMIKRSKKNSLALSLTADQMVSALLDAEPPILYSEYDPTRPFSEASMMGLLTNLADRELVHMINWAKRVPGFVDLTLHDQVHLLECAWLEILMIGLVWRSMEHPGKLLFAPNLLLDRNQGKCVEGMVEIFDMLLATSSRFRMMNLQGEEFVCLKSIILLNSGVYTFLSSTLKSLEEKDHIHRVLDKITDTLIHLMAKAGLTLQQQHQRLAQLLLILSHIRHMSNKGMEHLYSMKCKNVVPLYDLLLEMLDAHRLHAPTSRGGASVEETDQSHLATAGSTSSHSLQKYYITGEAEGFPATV

OCC(O)CN1CCN(c2ccccc2)CC1 (stereo not given)
inactive: Potency [1] | outcome [2] | outcome [3] | Potency [4] | outcome (Aromatase (Homo sapiens))

C=C(C)[C@@H]1CC=C(C)C(=O)C1
inactive: Potency [1] | outcome [2] | outcome [3] | Potency [4] | outcome (Aromatase (Homo sapiens))

C=CCN1C[C@H](C(=O)N(CCCN(C)C)C(=O)NCC)C[C@@H]2c3cccc4[nH]cc(c34)C[C@H]21
inactive: outcome [5] | outcome [3] | Potency [6] | Potency [7] | outcome [8] | outcome (Aromatase (Homo sapiens))

CNCCS(=O)(=O)O
inactive: Potency [1] | outcome [2] | outcome [3] | Potency [4] | outcome (Aromatase (Homo sapiens))

CC(N)CCCC(C)(C)O (stereo not given)
inactive: Potency [1] | outcome [2] | outcome [3] | Potency [4] | outcome (Aromatase (Homo sapiens))

CC(C)(CO)C(O)C(=O)NCCCO (stereo not given)
inactive: outcome [5] | outcome [3] | Potency [6] | Potency [7] | outcome [8] | Potency [4] | outcome (Aromatase (Homo sapiens))

C=Cc1ccc(C(C)(C)C)cc1
inactive: Potency [1] | outcome [2] | outcome [3] | Potency [4] | outcome (Aromatase (Homo sapiens))

COc1ccc(CCO)cc1
inactive: Potency [1] | outcome [2] | outcome [3] | Potency [4] | outcome (Aromatase (Homo sapiens))

CC1=NN(c2ccc(S(=O)(=O)O)cc2)C(=O)C1
inactive: Potency [1] | outcome [2] | outcome [3] | Potency [4] | outcome (Aromatase (Homo sapiens))

CC1CCc2c(N3CCC(O)CC3)c(F)cc3c(=O)c(C(=O)O)cn1c23 (stereo not given)
inactive: Potency [1] | outcome [2] | outcome [3] | Potency [6] | Potency [7] | outcome [8] | Potency [4] | outcome (Aromatase (Homo sapiens))

c1ccc2c(CC3=NCCN3)cccc2c1
inactive: Potency [1] | outcome [2] | outcome [3] | outcome [8] | Potency [4] | outcome (Aromatase (Homo sapiens))

Cn1c(=O)c2[nH]c(Br)nc2n(C)c1=O
inactive: outcome [2] | outcome [3] | Potency [4] | outcome (Aromatase (Homo sapiens))
active: Potency [1] 26.6 µM

CC(=O)CC(=O)OC(C)(C)C
inactive: Potency [1] | outcome [2] | outcome [5] | outcome [3] | Potency [6] | outcome [8] | Potency [4] | outcome (Aromatase (Homo sapiens))

Cc1cccc(Cl)c1
inactive: Potency [1] | outcome [2] | outcome [3] | Potency [4] | outcome (Aromatase (Homo sapiens))

N#Cc1cscn1
inactive: Potency [1] | outcome [2] | Potency [4] | outcome (Aromatase (Homo sapiens))

Cc1ccnc(N)c1
inactive: Potency [1] | outcome [2] | outcome [3] | Potency [4] | outcome (Aromatase (Homo sapiens))

CCCCC1CCC(O)CC1 (stereo not given)
inactive: Potency [1] | outcome [2] | outcome [3] | Potency [4] | outcome (Aromatase (Homo sapiens))

NCC1(Cc2noc(=O)[nH]2)CCCCC1
inactive: outcome [5] | outcome [3] | Potency [6] | Potency [7] | outcome [8] | Potency [4] | outcome (Aromatase (Homo sapiens))

O=C1c2ccccc2C(=O)c2cc(Cl)ccc21
inactive: activity, negative = inhibition [1] 31.6% [at 8.44 µM] | activation [2] 1.1% [at 8.08 µM] | activity, negative = inhibition [5] -4.44% [at 6.71 µM] | activity, negative = cytotoxicity [3] -11.1% [at 6.72 µM] | activation [6] -3.38% [at 6.71 µM] | activity change, negative = inhibition [8] 1.09% [at 8.47 µM] | activity change, negative = cytotoxicity [4] 5.98% [at 8.47 µM] | activity, negative = inhibition (Aromatase (Homo sapiens)) 23.3% [at 8.47 µM]

COc1cc2c(cc1OC)C(=O)C(CC1CCN(Cc3ccccc3)CC1)C2 (stereo not given)
inactive: outcome [2] | outcome [3] | Potency [6] | Potency [4] | outcome (Aromatase (Homo sapiens))
active: Potency [1] 26.6 µM | Potency [7] 26.6 µM

CC(=O)C1C(=O)C=C(C)OC1=O (stereo not given)
inactive: Potency [1] | outcome [2] | outcome [5] | Potency [6] | Potency [7] | outcome [8] | Potency [4] | outcome (Aromatase (Homo sapiens))

Cc1ccc2c(c1)C(=O)c1ccccc1C2=O
inactive: Potency [1] | outcome [2] | outcome [3] | Potency [6] | Potency [4] | outcome (Aromatase (Homo sapiens))
active: Potency [7] 34.2 µM

CC(=O)O[Si](C)(OC(C)=O)OC(C)=O
inactive: Potency [1] | outcome [2] | outcome [3] | Potency [4] | outcome (Aromatase (Homo sapiens))

CCc1occc(=O)c1O
inactive: Potency [1] | outcome [2] | outcome [3] | Potency [6] | Potency [7] | outcome [8] | Potency [4] | outcome (Aromatase (Homo sapiens))

C=C(C)C1CC=C(C)C(=O)C1 (stereo not given)
inactive: Potency [1] | outcome [2] | outcome [3] | Potency [4] | outcome (Aromatase (Homo sapiens))

OC[C@@H](O)C(O)[C@@H](O)CO (stereo not given in full)
inactive: Potency [1] | outcome [2] | Potency [4] | outcome (Aromatase (Homo sapiens))

CO/N=C(/C(=O)N[C@@H]1C(=O)N2C(C(=O)[O-])=C(C[n+]3ccn4ncccc43)CS[C@H]12)c1nsc(N)n1
inactive: outcome [5] | outcome [3] | Potency [6] | Potency [7] | outcome [8] | Potency [4] | outcome (Aromatase (Homo sapiens))

CO[Si](CCCn1c(=O)n(CCC[Si](OC)(OC)OC)c(=O)n(CCC[Si](OC)(OC)OC)c1=O)(OC)OC
inactive: Potency [1] | outcome [2] | outcome [3] | Potency [4] | outcome (Aromatase (Homo sapiens))
